Our source for the Percent Effect values is ChEMBL document CHEMBL3988442, “University of Dundee, Small-Polar-MMV Screening Library” (2021).

Test [1] concerns the target T1, Aspartate--tRNA(Asp/Asn) ligase (Mycobacterium tuberculosis (strain ATCC 25618 / H37Rv)) (UniProt P9WFW3). Further: in the data most compounds retested in dose-response had high values.
T1 sequence (whole entry): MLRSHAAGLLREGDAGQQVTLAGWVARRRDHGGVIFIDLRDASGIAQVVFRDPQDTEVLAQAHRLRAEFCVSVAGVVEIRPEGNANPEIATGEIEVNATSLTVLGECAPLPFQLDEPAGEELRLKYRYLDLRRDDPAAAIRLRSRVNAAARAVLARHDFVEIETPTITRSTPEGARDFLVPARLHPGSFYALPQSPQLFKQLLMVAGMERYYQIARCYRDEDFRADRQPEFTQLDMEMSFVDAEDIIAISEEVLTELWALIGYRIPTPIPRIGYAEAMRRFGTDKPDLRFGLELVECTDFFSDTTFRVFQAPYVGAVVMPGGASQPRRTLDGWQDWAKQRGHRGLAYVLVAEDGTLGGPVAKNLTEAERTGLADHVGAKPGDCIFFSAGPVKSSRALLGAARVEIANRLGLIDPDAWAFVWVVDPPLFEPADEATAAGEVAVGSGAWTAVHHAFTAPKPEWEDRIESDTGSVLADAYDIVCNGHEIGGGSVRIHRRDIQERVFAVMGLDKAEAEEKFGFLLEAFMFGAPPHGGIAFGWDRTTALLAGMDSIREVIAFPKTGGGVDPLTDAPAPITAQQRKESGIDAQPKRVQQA
Put plainly: Assay for Asp RNA synthetase-1 from Mycobacterium tuberculosis. Format: functional. The following applies: 30 µM. Further details: scale not given: direction of the effect not stated beside the values.

For test [2], the target named is Shiga toxin 2 (Escherichia coli O157:H7) (UniProt P09385+P09386). The test is described as follows: E. coli 0.157:H7 Shiga Toxin SOP - stx2 screening assay. More on the design: scale not given: direction of the effect not stated beside the values. Format: functional. To be noted: 30 µM.

As for `CCOC1CCCN(C(=O)c2sccc2-n2cnnn2)C1` (configuration not stated), the Percent Effect is -4.21% in test [1] and -8.57% in test [2].

Take `Cc1cc(NC(=O)CN2CCOC(Cn3cccn3)C2)n(C)n1` (configuration not stated): the Percent Effect is -3.92% in test [1] and -12.8% in test [2].

Turning to `c1cnc2c(C3CCN(Cc4ccsc4)CC3)n[nH]c2n1`, the figures for the Percent Effect in test [1] and in test [2] were -1.29% and -14.5%, respectively.

As for `CN(CCC#N)C(=O)CCOc1cccc(F)c1`, the Percent Effect was -3.59% in test [1] and -25.6% in test [2].

With `COC(=O)C(NC(=O)C(C)C)c1cc(F)ccc1F` (configuration not stated), the Percent Effect in test [1] was -0.455%; in test [2], 15.2%.

As to `CC(C)NC(=O)c1ccc2c(c1)nc1n2CCN(C(C)C)C1`, the Percent Effect is -0.435% in test [1] and -61.8% in test [2].

With `CN(C(=O)Cc1ccc2c(c1)OCCO2)C1CCCC1`, the Percent Effect in test [1] is -2.52%; in test [2], 0.101%.

On to `COc1ccc(C2CC(=O)Nc3c2nc2n3CCCC2)cc1O` (configuration not stated), for which the figures for the Percent Effect in test [1] and in test [2] were -2% and -3.52%, respectively.

Turning to `COc1ncccc1C(=O)Nc1nc2c(s1)CN(S(=O)(=O)C1CC1)CC2`, the Percent Effect in test [1] was -4.8%; in test [2] it was -20%.

As for `CS(=O)(=O)NCc1cc2n(n1)CCCN(Cc1cccc(C#N)c1)C2`, the Percent Effect in test [1] was determined as 0.342%; in test [2] it was 18.6%.

For `COCCN1CCc2cc(C(=O)N(C)C)c(NC(C)C)nc2CC1`, the Percent Effect in test [1] is -1.31%; in test [2], -20%.

Consider `CCCN1CCN(C(=O)c2cnccn2)[C@H]2CS(=O)(=O)C[C@H]21`, for which the Percent Effect is -3.33% in test [1] and -11.3% in test [2].

Take `O=C(CN1CCC(c2cccc(F)c2)C1)NCc1ccco1` (configuration not stated): the Percent Effect in test [1] was -0.144%; in test [2], -21.6%.

In the case of `O=C(c1ccc(Br)o1)N1CCCCC1Cn1cccn1` (configuration not stated), the Percent Effect in test [1] is 4.78%; in test [2] it was -8.55%.

For the compound `O=C(NCCN1CCCc2ccccc21)c1scnc1Cl`, the Percent Effect in test [1] was -4.16%; in test [2], 0.202%.

Take `CO[C@@H]1CCN(Cc2cnn(C)c2)[C@@H]2CN(Cc3ccco3)C[C@@H]21`: the Percent Effect in test [1] is -4.07%; in test [2] it was -22%.

`CN(Cc1ccsc1)C(=O)CN1CCOC(Cn2cccn2)C1` (configuration not stated): the Percent Effect in test [1] was 0.463%; in test [2] it was -18.6%.

For `COc1c(C)cnc(CN2CCC(N(C)C(C)C(N)=O)CC2)c1C` (configuration not stated), the Percent Effect in test [1] is -3.49%; in test [2], -5%.

`O=C(CSc1ccc(F)c(F)c1)NS(=O)(=O)c1ccc2c(c1)OCCO2`: the figures for the Percent Effect in test [1] and in test [2] were 3.35% and 10.6%, respectively.

For `CCn1cc(CN2C[C@@H]3CCCN3C[C@@H]2CCSC)c(C)n1`, the values for the Percent Effect in test [1] and in test [2] were -0.662% and 5.06%, respectively.

Turning to `CC(=O)c1cc(CC(=O)NCc2ccc(F)cc2)cs1`, the Percent Effect in test [1] was 1.48%; in test [2], -11.3%.

Take `Cc1cc(C(=O)NCc2cccnc2OC(C)C)no1`: the results for the Percent Effect in test [1] and in test [2] were -2.27% and 26.9%, respectively.

As to `Cc1cc(C)c2c(c1)C1(CC(=O)Nc3c1cnn3C(C)C)C(=O)N2` (configuration not stated), the Percent Effect amounted to 1.68% in test [1] and 1.39% in test [2].

On to `Cc1ccc(OCC(=O)NCC(C)C)nc1`, for which the Percent Effect was -3.37% in test [1] and -28.9% in test [2].

On to `O=C(O)c1csc(S(=O)(=O)Nc2cccc(OC(F)F)c2)c1`, for which the Percent Effect is -0.5% in test [1] and -13.1% in test [2].

With `Cc1ccc(NC2CCN(C(=O)CC3CCCO3)CC2)nn1` (configuration not stated), the figures for the Percent Effect in test [1] and in test [2] were -2.07% and 4.7%, respectively.

Regarding `CCN(CCC(F)(F)F)C(=O)Nc1cccc(N2CCOCC2)c1`, the Percent Effect in test [1] was 1.08%; in test [2], -51.5%.

For the compound `CCOCCCNC(=O)c1cc(C)nc(N2CCCC2)n1`, the Percent Effect in test [1] was -5.84%; in test [2], -10.3%.

As to `COc1ccc2c(c1)OC1(CCN(Cc3ccc(F)cc3)CC1)CC2=O`, the Percent Effect is -5.55% in test [1] and 17.6% in test [2].

In the case of `NC(=O)CN1CCC(NC(=O)c2ccn(-c3cccc(F)c3)n2)CC1`, the Percent Effect in test [1] was 2.51%; in test [2] it was -20%.

For the compound `CC(O)CN1CCC(CNCc2cccc(C(N)=O)c2)CC1` (configuration not stated), the Percent Effect in test [1] is -0.954%; in test [2], 12.7%.

Turning to `CCCc1nc(N2CCN(CC)CC2)c2c(n1)c(C)nn2CC`, the values for the Percent Effect in test [1] and in test [2] were 11.2% and -8.6%, respectively.

For the compound `Cc1ccc(C2CCCCCN2Cc2cn(C)nc2C)s1` (configuration not stated), the Percent Effect was -2.17% in test [1] and -71.3% in test [2].

In the case of `CC(=O)N1CCN(C(=O)c2cc(-n3cnnn3)ccc2Cl)CC1`, the Percent Effect is -1.41% in test [1] and -21.8% in test [2].

Consider `Cc1cc(CN2CC[C@H]3C(=O)N(c4ccccc4)CCO[C@H]3C2)no1`, for which the Percent Effect in test [1] was -4.96%; in test [2], -8.26%.

As for `Cc1cc(CN2CCN(C(=O)C(C)C)[C@@H]3CS(=O)(=O)C[C@@H]32)ccc1F`, the Percent Effect in test [1] was 2.51%; in test [2], -10.2%.

Take `Cc1ccc(S(=O)(=O)N2CCC3(CC(C(=O)NCC4CC4)=NO3)C2)cc1` (configuration not stated): the Percent Effect in test [1] came out at 10.8%; in test [2], 14.7%.

Turning to `CC(NC1(CNC(=O)C(C)(C)C#N)CCOCC1)c1ccccc1` (configuration not stated), the Percent Effect was -6.25% in test [1] and -10.5% in test [2].

Consider `Cc1cnn(CCNCc2cccnc2)c1`, for which the values for the Percent Effect in test [1] and in test [2] were -0.568% and -3.36%, respectively.

Consider `O=C(c1cnoc1)N1CCC[C@]2(C[C@H](Oc3ncccc3F)CO2)C1`, for which the Percent Effect in test [1] was -2.03%; in test [2], -8.52%.

As for `Cc1cnn(CC2CCCN2C(=O)CCCc2nc(C)no2)c1` (configuration not stated), the Percent Effect is -0.389% in test [1] and -14.7% in test [2].

As to `COCCc1noc(CN2CCN(CC(O)c3ccccc3)CC2)n1` (configuration not stated), the Percent Effect in test [1] was -1.47%; in test [2] it was 4.32%.

`Cc1noc(C(C)C)c1C(=O)NCC(c1ccsc1)N(C)C` (configuration not stated): the Percent Effect in test [1] is 3%; in test [2], -2.68%.

With `CS(=O)(=O)NCC1CCCN(C(=O)COc2ccc(F)cc2)C1` (configuration not stated), the Percent Effect in test [1] was -1.75%; in test [2] it was -25.1%.

In the case of `COc1cccc(-n2nnc(C(=O)N3CCN(C)CC3C)c2C)c1` (configuration not stated), the results for the Percent Effect in test [1] and in test [2] were -2.92% and -48.2%, respectively.

On to `Cc1cc(NS(=O)(=O)c2ccccc2F)ccc1-n1cccc1C(=O)O`, for which the Percent Effect in test [1] was 6.98%; in test [2] it was 0.354%.
